According to PubChem BioAssay AID1159580 (chemical genetic matrix, 2015):
Several values for one entry are separate records, joined by “and”; a condition that tells them apart may be missing. Identical values can stand only once. Hit rate of the full screen: of about 5,500 compounds, about 2,000 (36%) were called active. Inconclusive results (about 18%) are left out. Rule as the data show it: active = normalized growth mostly below about 0.91 (no sharp cut-off); inconclusive = no clear call, values can overlap the other calls; inactive = mostly above about 0.92. The list shows a part of the results.

Experiment: chemical genetic growth profiling, strain panel (AID 1159580);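 also: tested at 20 µM; growth read once vehicle control cultures reached saturation at 30 °C; 1 = growth at the plate median or of vehicle wells; lower values mean less growth of the strain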
Details: S. cerevisiae deletion strains, growth OD

Measured: normalized growth

CC(=O)N=c1sc(S(N)(=O)=O)nn1C
inactive: locus YAL013W, strain DEP1, stronger effect = lower value 1.01 | locus YAL021C, strain ccr4, stronger effect = lower value 1.01 | locus YAL026C, strain drs2, stronger effect = lower value 1.01 | locus YAL030W, strain snc1, stronger effect = lower value 1 | locus YBL061C, strain skt5, stronger effect = lower value 1.01 | locus YBR009C, strain hhf1, stronger effect = lower value 1 | locus YBR021W, strain FUR4, stronger effect = lower value 1.02 | locus YBR023C, strain chs3, stronger effect = lower value 1.01 | locus YBR171W, strain sec66, stronger effect = lower value 1.03 | locus YBR229C, strain ROT2, stronger effect = lower value 1.01 | locus YBR231C, strain swc5, stronger effect = lower value 1.02 | locus YBR279W, strain paf1, stronger effect = lower value 1.01 | locus YCL011C, strain gbp2, stronger effect = lower value 1.01 | locus YCL016C, strain dcc1, stronger effect = lower value 1.01 | locus YCL029C, strain bik1, stronger effect = lower value 0.995 | locus YCL061C, strain MRC1, stronger effect = lower value 1.01 | locus YCL069W, strain vba3, stronger effect = lower value 1.01 | locus YCR088W, strain abp1, stronger effect = lower value 1.01 | locus YDL005C, strain med2, stronger effect = lower value 1.01 | locus YDL035C, strain GPR1, stronger effect = lower value 1.03 | locus YDL040C, strain nat1, stronger effect = lower value 0.999 | locus YDL074C, strain BRE1, stronger effect = lower value 0.995 | locus YDL101C, strain DUN1, stronger effect = lower value 1.01 | locus YDL134C, strain PPH21, stronger effect = lower value 1.02 | locus YDL185W, strain tfp1, stronger effect = lower value 1.01 | locus YDL192W, strain arf1, stronger effect = lower value 1.01 | locus YDR001C, strain nth1, stronger effect = lower value 1 | locus YDR069C, strain doa4, stronger effect = lower value 1.01 | locus YDR101C, strain arx1, stronger effect = lower value 1 | locus YDR137W, strain rgp1, stronger effect = lower value 1.04 | locus YDR150W, strain NUM1, stronger effect = lower value 1 | locus YDR159W, strain sac3, stronger effect = lower value 0.998 | locus YDR162C, strain NBP2, stronger effect = lower value 1.02 | locus YDR195W, strain ref2 0.991 | locus YDR297W, strain sur2, stronger effect = lower value 1 | locus YDR318W, strain mcm21, stronger effect = lower value 1.02 | locus YDR334W, strain swr1, stronger effect = lower value 1.01 | locus YDR335W, strain msn5, stronger effect = lower value 1.01 | locus YDR388W, stronger effect = lower value 1.01 | locus YDR392W, strain spt3, stronger effect = lower value 1.02 | locus YDR502C, strain sam2, stronger effect = lower value 0.998 | locus YEL003W, strain gim4, stronger effect = lower value 1.01 | locus YEL037C, strain rad23, stronger effect = lower value 1 | locus YEL061C, strain CIN8 (second series), stronger effect = lower value 1.01 | locus YEL061C, strain CIN8, stronger effect = lower value 1 | locus YER015W, strain faa2, stronger effect = lower value 0.989 | locus YER016W, strain bim1, stronger effect = lower value 1.01 | locus YER110C, stronger effect = lower value 1.02 | locus YER111C, strain swi4, stronger effect = lower value 0.994 | locus YER155C, strain BEM2 (second series), stronger effect = lower value 1.02 | locus YER155C, strain BEM2, stronger effect = lower value 1 | locus YER167W, strain BCK2, stronger effect = lower value 1.02 | locus YFR010W, strain ubp6, stronger effect = lower value 1.02 | locus YGL078C, strain dbp3, stronger effect = lower value 1 | locus YGL086W, strain mad1, stronger effect = lower value 0.998 | locus YGL167C, strain pmr1, stronger effect = lower value 1.01 | locus YGL173C, strain kem1, stronger effect = lower value 1.01 | locus YGL227W, strain vid30, stronger effect = lower value 1.01 | locus YGL240W, strain doc1, stronger effect = lower value 1.03 | locus YGL248W, strain PDE1, stronger effect = lower value 0.997 | locus YGL253W, strain hxk2, stronger effect = lower value 1.02 | locus YGR135W, strain pre9, stronger effect = lower value 1.06 | locus YGR252W, strain gcn5, stronger effect = lower value 1.01 | locus YHR013C, strain ard1, stronger effect = lower value 1.03 | locus YHR027C, strain rpn1, stronger effect = lower value 1.02 | locus YHR030C, strain SLT2, stronger effect = lower value 1 and 1.06 | locus YHR079C, strain IRE1 (second series), stronger effect = lower value 1.01 | locus YHR079C, strain IRE1, stronger effect = lower value 1.06 | locus YHR094C, strain hxt1, stronger effect = lower value 1.01 | locus YHR129C, strain ARP1, stronger effect = lower value 1.02 | locus YHR142W, strain chs7, stronger effect = lower value 1.02 | locus YHR200W, strain rpn10, stronger effect = lower value 1.01 | locus YIL066C, strain RNR3, stronger effect = lower value 1 | locus YIL073C, strain SPO22, stronger effect = lower value 1.07 | locus YIL125W, strain kgd1, stronger effect = lower value 0.997 | locus YIR030C, strain dcg1, stronger effect = lower value 0.996 | locus YJL092W, strain hpr5, stronger effect = lower value 1.02 | locus YJL095W, strain BCK1 (second series), stronger effect = lower value 1.01 | locus YJL095W, strain BCK1, stronger effect = lower value 0.989 and 1.05 | locus YJL115W, strain asf1, stronger effect = lower value 1.01 | locus YJL129C, strain trk1, stronger effect = lower value 1 | locus YJL134W, strain LCB3, stronger effect = lower value 1.01 | locus YJL154C, strain vps35, stronger effect = lower value 1 | locus YJL164C, strain tpk1, stronger effect = lower value 1.01 | locus YJL166W, strain qcr8, stronger effect = lower value 0.998 | locus YJL168C, strain set2, stronger effect = lower value 1.01 | locus YJL187C, strain SWE1 (second series), stronger effect = lower value 0.984 | locus YJL187C, strain SWE1, stronger effect = lower value 1.01 | locus YJR043C, strain POL32, stronger effect = lower value 0.986 | locus YJR066W, strain TOR1, stronger effect = lower value 0.984
